From PubChem BioAssay
A selection: hits, their analogues and other compounds. The true share with any hit is near 2.6%.
Cruzain inh Det = qHTS Assay for Promiscuous and Specific Inhibitors of Cruzain (with detergent); purified cruzain, Z-FR-AMC fluorescence, 0.01% Triton; Potency, µM, for inactives: max response, negative = inhibition, most hits filed as inhibitors; hit rate 0.43% among 200,000; AID 1478, 2009;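 also: plate controls were neutral wells for no effect and buffer without enzyme for full effect; nearly all actives have a fitted effect of over 40% in size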
Target sequence (P25779 123-467 limits assumed): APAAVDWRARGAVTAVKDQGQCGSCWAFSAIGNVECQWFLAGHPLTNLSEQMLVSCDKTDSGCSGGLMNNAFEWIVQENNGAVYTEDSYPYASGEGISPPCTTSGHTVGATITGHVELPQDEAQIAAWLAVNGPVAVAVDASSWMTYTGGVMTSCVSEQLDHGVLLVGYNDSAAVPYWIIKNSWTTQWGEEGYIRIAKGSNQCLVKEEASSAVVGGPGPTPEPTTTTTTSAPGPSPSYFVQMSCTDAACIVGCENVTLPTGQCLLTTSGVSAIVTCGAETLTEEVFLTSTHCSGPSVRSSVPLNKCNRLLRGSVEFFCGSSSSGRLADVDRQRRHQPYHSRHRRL
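Compounds were screened in titration against cruzain (1.5 nM) with 0.01% Triton X-100 to counter colloidal aggregation. Activity was the AMC fluorescence increase over 60 s after adding 2 uM Z-FR-AMC at pH 5.5.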
Cruzain inh noDet = qHTS Assay for Promiscuous and Specific Inhibitors of Cruzain (without detergent); Potency, µM, for the others: max response, negative = inhibition, usual class: inhibitors; purified cruzain, Z-FR-AMC fluorescence, no detergent; Cruzipain (Trypanosoma cruzi), P25779; hit rate 2.3% among 200,000;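 also: plate controls were enzyme without inhibitor for no effect and buffer without enzyme for full effect; nearly all actives have a fitted effect of over 40% in size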
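Purified cruzain at 1.5 nM, pre-incubated 15 min with compound at room temperature in 100 mM sodium acetate pH 5.5, 5 mM DTT, 0.00005% Triton X-100. Reaction started with 2 uM Z-FR-AMC; AMC fluorescence increase over 60 s gives rate.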
* = called active by the depositor; ? = inconclusive. Calls follow the shape of the dose curve; as a rule, active = well fitted curve in the direction sought with a large enough effect; inconclusive = small, poorly fitted or top-dose-only effect, or another doubt; inactive = no such curve, though single readings can be large; an effect the other way counts as inactive or inconclusive. Potency is read from the fitted curve at half-maximal effect.

SMILES	Cruzain inh Det	Cruzain inh noDet
O=C(NC(=S)Nc1cc(C(F)(F)F)ccc1N1CCOCC1)c1sc2ccccc2c1Cl	3.5%	20µM*
Clc1ccc(-c2nnc3sc(-c4ccc(Br)o4)nn23)c(Cl)c1	-0.6%	20µM*
Cc1cccc(NC(=O)Cn2nnc(C(=O)Nc3ccc(F)c(Cl)c3)c2N)c1	-0.7%	25.1µM*
COc1ccc(NC(=O)c2ccc3c(c2)CCN3S(=O)(=O)c2ccc(C)cc2)cc1Cl	1.1%	7.94µM*
CC(C)(C)NC(=O)CSc1nncn1-c1ccccc1	-1.8%	-0.3%
CC(C)(C)c1ccc(C(=O)NC(Cc2c[nH]c3ccccc23)C(=O)OCC(=O)c2ccc(Br)cc2)cc1 (stereo unspecified)	-4.0%	10µM*
CCOc1ccc(-c2nc(SCC(=O)c3ccccc3)n[nH]2)cc1	-4.6%	?
C=CCc1ccccc1OCCSc1nc(-c2cccs2)nc2cc(=O)[nH]n12	-0.1%	7.94µM*
C=CCSc1nnc(NC(=O)CSc2ccccn2)s1	1.4%	-1.9%
Cc1ccc(S(=O)(=O)Oc2ccc(/C=C(/NC(=O)c3ccccc3)C(=O)Nc3ccccc3)cc2)cc1	1.5%	12.6µM*
CC1CCc2c(C(=O)N3CCN(S(=O)(=O)c4cccs4)CC3)csc2C1 (stereo unspecified)	-2.6%	-1.8%
CCCCN=C1NN=C(c2cc3ccccc3o2)CS1	-9.4%	7.94µM*
CCOC(=O)c1c(C#N)c(SCC(=O)Nc2ccc(OC)cc2)nc2c1CN(CC)CC2	-2.6%	25.1µM*
O=C1CC(N2C(=O)/C(=C/C=C/c3ccccc3)SC2=S)C(=O)N1c1ccccc1 (stereo unspecified)	-5.9%	15.8µM*
CCN1CCN(C(=S)Nc2ccc(Cl)cc2Cl)CC1	-0.1%	-1.0%
COc1cccc(C2C=C(c3ccc(C)cc3)Nc3c(C(=O)Nc4ccc(F)cc4)cnn32)c1OC (stereo unspecified)	-4.6%	-3.4%
COc1ccc2nc(NC3=NC(C(=O)Nc4ccc(C)cc4)CC(=O)N3)nc(C)c2c1 (stereo unspecified)	-3.8%	1.7%
CC(CSc1nc2ccccc2s1)Cn1c(N2CCCC2)nc2c1c(=O)[nH]c(=O)n2C (stereo unspecified)	-5.2%	-0.8%
COc1cc(/C=C/c2nc(C#N)c(N3CCCCC3)o2)cc(OC)c1OC	-8.5%	21.6%
CN(Cc1ccccc1)S(=O)(=O)c1ccc(OCC(=O)N2CCOCC2)cc1	1.9%	26.3%
CC[C@@H]1C(c2cccc(Cl)c2)=NN(c2ccc(Br)cc2)[C@H]1C(=O)N1CCOC1=O	-2.7%	?
C/C(=N\NC(=S)NC(C)C)c1ccc(Cl)s1	-11.3%	-9.6%
COc1cccc(C2C(C(N)=O)=C(C)Nc3nc(-c4cccc(Cl)c4)nn32)c1 (stereo unspecified)	2.2%	-7.7%
CC(C)(O)C#Cc1ccc(C(=O)N2CCN(C(=O)c3ccco3)CC2)cc1	1.1%	5.8%
CC(NC(=O)CN(C)S(=O)(=O)c1ccc2c(c1)c(=O)n(C)c(=O)n2C)c1ccccc1 (stereo unspecified)	1.8%	11.7%
SMILES	Cruzain inh Det	Cruzain inh noDet
Cc1ccc(C(=O)N/C(=C\c2ccc([N+](=O)[O-])cc2)C(=O)NCCc2ccccc2)cc1	0.1%	?
O=c1c2ccccc2nc(CSc2ncnc3nc[nH]c23)n1-c1ccccc1	4.9%	-13.4%
C/C(=N\NC(=O)c1ccc(CN2CCOCC2)cc1)c1cccc([N+](=O)[O-])c1	1.2%	-9.2%
NC(=S)N=Nc1c(O)[nH]c2ccccc12	?	12.6µM*
CCOC(=O)c1oc2ccc(CNC3CCCCC3)c(Cl)c2c1C	-14.2%	-5.0%
Cc1cc(C)n2nc(CC(=O)NCc3ccccc3Cl)nc2n1	15.8µM*	7.9%
CN(C)c1ccc(NC(=O)c2sc(SCC(=O)Nc3ccc(Br)cc3)nc2N)cc1	5.7%	10µM*
O=C(CCn1nc(-c2ccc(Cl)cc2)ccc1=O)NCc1ccccn1	2.7%	2.3%
c1ccc2c(c1)[nH]c1cnccc12	-9.7%	-14.9%
CCOc1ccc(CCNC(=O)C2CCCN(c3nn4c(=O)cc(C)nc4s3)C2)cc1OCC (stereo unspecified)	-0.8%	11.7%
Cc1occc1C(=O)N=Nc1c(O)[nH]c2ccc(Br)cc12	-3.0%	12.6µM*
COc1ccc2c(c1)c(=O)c(S(=O)(=O)c1ccc(C)cc1)cn2Cc1ccccc1C	-6.0%	-19.6%
CC1CCCCN1C(=O)Cn1ncc2c3ccccc3n(Cc3ccccc3F)c2c1=O (stereo unspecified)	-10.0%	-0.5%
CN1CSC2=C(C#N)C(c3cccc(OCc4ccccc4)c3)CC(=O)N2C1 (stereo unspecified)	-13.3%	5.6%
Cc1sc2ncnc(SCc3ccco3)c2c1C	-8.7%	-17.0%
CC(C)(C)C(=O)NC1CCN(S(=O)(=O)c2ccccc2F)CC1	3.1%	15.5%
O=C(Cn1c(=O)n(Cc2ccco2)c(=O)c2c3c(sc21)CCCCC3)c1ccccc1	-7.9%	25.1µM*
CC(C)c1ccc(CN(Cc2ccco2)c2cnc(S(C)(=O)=O)nc2C(=O)Nc2ccccc2)cc1	-3.9%	?
O=C(Nc1nc(-c2ccccc2)cs1)C1CCCCN1S(=O)(=O)c1ccc(Cl)cc1 (stereo unspecified)	-2.9%	?
O=C(CCSCc1ccc(Cl)cc1)NCc1ccc(F)cc1Cl	0.1%	-25.6%
NC(N)=NC(N)=Nc1ccccc1 (tested in a mixture with another compound)	1.0%	4.3%
COc1cccc(NC(=O)C(Sc2nnc3ccccn23)c2ccccc2)c1 (stereo unspecified)	-3.4%	-4.8%
Cc1c(Cl)ccc2sc(NC(=O)c3ccc(S(=O)(=O)N4CCCc5ccccc54)cc3)nc12	0.8%	?
COc1ccc(/C=N/NC(=O)CSc2nnc(CCCc3ccc(OC)c(C)c3)o2)cc1	-3.6%	4.6%
Cc1cc(/C=N/NC(=O)Cn2c3ccccc3c(=O)c3ccccc32)c(C)n1-c1ccccc1	-3.6%	15.8µM*
SMILES	Cruzain inh Det	Cruzain inh noDet
O=C(Nc1ccc2c(c1)CCC2)c1cc(S(=O)(=O)Nc2ccc(F)cc2)c(Cl)cc1Cl	-0.8%	20µM*
CCCn1c(SC(C(=O)Nc2cccc(OC)c2)c2ccccc2)nc2ccccc2c1=O (stereo unspecified)	-3.9%	10µM*
COc1ccccc1/C=C/c1nc(C#N)c(N2CCN(C)CC2)o1	-29.2%	25.1µM*
CC(=O)C1=C(c2ccc(C)c(C)c2)N(C(C)=O)n2c(nnc2-c2ccc(Cl)cc2)S1	-0.9%	-7.4%
Cc1cc2nc(-c3ccc(SCC(=O)N4CCc5ccccc54)nc3)[nH]c2cc1C	-2.2%	15.8µM*
Cc1cccc2cc(COC(=O)C3CCCO3)c(=O)[nH]c12 (stereo unspecified)	-0.8%	1.58µM*
c1ccc(CNc2nc3c(-c4ccccc4)nnn3c3ccccc23)cc1	0.0%	2.1%
COC(=O)C1=C(C)Nc2ncnn2C1c1ccc(OC(=O)c2ccccc2)cc1 (stereo unspecified)	4.5%	?
